In the supplement of paper PMC10849652:
About 8,800 targets were measured; listed, in parts, are those with a hit and a random draw of the rest. About 0.5% of all pairs of compound and target were hits.

How the values were obtained:
Experiment in all cases: log2 fold change, soluble protein after heating vs DMSO (PISA); higher = thermal stabilisation; K562 lysate, 10 uM; active = over 0.2 and 3.5 SD of the protein, either way, in both replicates (recomputed)
alvocidib = compound: CN1CC[C@H](c2c(O)cc(O)c3c(=O)cc(-c4ccccc4Cl)oc23)[C@H](O)C1 [alvocidib]
In short: (§1)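 To prepare the extract, K562 pellets were dounce-homogenised in PBS pH 7.4 with 1 mM MgCl2, giving crude material at 1 mg/mL protein. This was treated with 10 μM compound for 30 min, then heated in aliquots for 3 min over 48°C-58°C before pooling and addition of NP-40 to 0.5% at 4°C. Centrifugation at 21,000xg for 90 min left soluble protein in the supernatant, which TMTpro 16plex LC-MS/MS quantified with equalised channel sums. Results are log-two fold changes in thermal stability compared with solvent controls, from duplicates.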

Tubastatin A = compound: CN1CCc2c(c3ccccc3n2Cc2ccc(C(=O)NO)cc2)C1 [Tubastatin A]
In short: as §1

defactinib = compound: CNC(=O)c1ccc(Nc2ncc(C(F)(F)F)c(NCc3nccnc3N(C)S(C)(=O)=O)n2)cc1 [defactinib]
In short: as §1

[1] = compound: CNc1nc(-c2ccc3c(N)n[nH]c3c2)cc(N2C[C@@H](C(=O)NC3CCCCC3)CC[C@H]2C)n1
In short: as §1

encorafenib = compound: COC(=O)N[C@@H](C)CNc1nccc(-c2cn(C(C)C)nc2-c2cc(Cl)cc(NS(C)(=O)=O)c2F)n1 [encorafenib]
In short: as §1

[2] = compound: COC(=O)[C@H](CCSC)NC(=O)C1=C(C=C(C=C1)NC[C@H](CS)N)C2=CC=CC=C2
In short: as §1

alisertib = compound: COc1cc(Nc2ncc3c(n2)-c2ccc(Cl)cc2C(c2c(F)cccc2OC)=NC3)ccc1C(=O)O [alisertib]
In short: as §1

[3] = compound: COc1cc2nc(-c3cc(F)ccc3O)nc(N[C@@H]3CNC[C@H]3C(C)(C)O)c2cc1OC
In short: as §1

gefitinib = compound: COc1cc2ncnc(Nc3ccc(F)c(Cl)c3)c2cc1OCCCN1CCOCC1 [gefitinib]
In short: as §1

lapatinib = compound: CS(=O)(=O)CCNCc1ccc(-c2ccc3ncnc(Nc4ccc(OCc5cccc(F)c5)c(Cl)c4)c3c2)o1 [lapatinib]
In short: as §1

crizotinib = compound: C[C@@H](Oc1cc(-c2cnn(C3CCNCC3)c2)cnc1N)c1c(Cl)ccc(F)c1Cl [crizotinib]
In short: as §1

[4] = compound: C[C@H](C1=CC=C(C=C1)C(=O)NC2=C3C=CNC3=NC=C2)N
In short: as §1

duvelisib = compound: C[C@H](Nc1ncnc2nc[nH]c12)c1cc2cccc(Cl)c2c(=O)n1-c1ccccc1 [duvelisib]
In short: as §1

gandotinib = compound: Cc1cc(Nc2cc(CN3CCOCC3)c3nc(C)c(Cc4ccc(Cl)cc4F)n3n2)n[nH]1 [gandotinib]
In short: as §1

tozasertib = compound: Cc1cc(Nc2cc(N3CCN(C)CC3)nc(Sc3ccc(NC(=O)C4CC4)cc3)n2)n[nH]1 [tozasertib]
In short: as §1

doramapimod = compound: Cc1ccc(-n2nc(C(C)(C)C)cc2NC(=O)Nc2ccc(OCCN3CCOCC3)c3ccccc23)cc1 [doramapimod]
In short: as §1

[5] = compound: Cc1cccc(CC(=O)N2CCc3c2ccc(-c2cn(C)c4ncnc(N)c24)c3F)n1
In short: as §1

[6] = compound: CNC(=O)C1=CC=CC=C1NC2=NC(=NC=C2Cl)NC3=C(C=C(C=C3)N4CCOCC4)OC
In short: as §1

pictilisib = compound: CS(=O)(=O)N1CCN(Cc2cc3nc(-c4cccc5[nH]ncc45)nc(N4CCOCC4)c3s2)CC1 [pictilisib]
In short: as §1

bafetinib = compound: Cc1ccc(NC(=O)c2ccc(CN3CC[C@H](N(C)C)C3)c(C(F)(F)F)c2)cc1Nc1nccc(-c2cncnc2)n1 [bafetinib]
In short: as §1

Measured: log2 fold change

ZDHHC17 (UniProt Q8IUH5)
inactive: alvocidib -0.44 | Tubastatin A 0.074 | defactinib -0.053 | [1] -0.04 | encorafenib -0.044 | [2] 0.183 | alisertib 0.037 | [3] -0.032 | gefitinib 0.24 | lapatinib 0.042 | crizotinib 0.098 | duvelisib -0.301 | gandotinib 0.037 | tozasertib -0.025 | doramapimod 0.11 | [5] 0.17
active: [4] -0.778

WSB1 (UniProt Q9Y6I7)
inactive: alvocidib 0.184 | Tubastatin A -0.014 | [1] 0.12 | [4] 0.12 | duvelisib -0.137 | [5] -0.674
active: gandotinib -1.11

WAS (UniProt P42768)
Chain of UniProt P42768 (P42768 whole entry, looked up): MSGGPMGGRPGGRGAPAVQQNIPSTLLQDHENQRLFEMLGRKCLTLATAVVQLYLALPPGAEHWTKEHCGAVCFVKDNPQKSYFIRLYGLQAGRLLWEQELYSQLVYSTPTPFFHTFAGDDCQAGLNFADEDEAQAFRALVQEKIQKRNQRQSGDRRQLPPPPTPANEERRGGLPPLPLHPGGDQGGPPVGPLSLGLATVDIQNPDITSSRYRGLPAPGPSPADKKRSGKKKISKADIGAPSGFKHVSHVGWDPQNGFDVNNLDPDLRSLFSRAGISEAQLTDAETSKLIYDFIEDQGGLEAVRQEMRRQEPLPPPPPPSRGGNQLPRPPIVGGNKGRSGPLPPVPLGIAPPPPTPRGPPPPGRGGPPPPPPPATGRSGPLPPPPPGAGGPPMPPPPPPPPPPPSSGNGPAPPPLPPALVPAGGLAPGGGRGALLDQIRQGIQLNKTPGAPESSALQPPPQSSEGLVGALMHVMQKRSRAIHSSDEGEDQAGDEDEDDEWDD
inactive: alvocidib -0.028 | [6] 0.032 | [1] 0.365 | encorafenib 0.004 | [2] 0.08 | alisertib -0.041 | gefitinib 0.215 | pictilisib -0.027 | [4] -0.16 | duvelisib -0.194 | gandotinib -0.057 | tozasertib -0.127 | bafetinib -0.065 | [5] 0.103

ZNF146 (UniProt Q15072)
inactive: [1] 0.12 | duvelisib -0.018

USP22 (UniProt Q9UPT9)
inactive: alvocidib 0.102 | Tubastatin A -0.044 | [6] 0.034 | defactinib 0.017 | [1] -0.027 | encorafenib -0.007 | [2] 0.055 | alisertib 0.02 | gefitinib -0.011 | pictilisib 0.001 | crizotinib -0.072 | [4] 0.004 | duvelisib -0.006 | gandotinib -0.148 | tozasertib 0.036 | doramapimod -0.029 | bafetinib -0.032 | [5] 0.019

ZBTB40 (UniProt Q9NUA8)
inactive: alvocidib 0.09 | Tubastatin A -0.089 | [6] 0.03 | defactinib -0.032 | [1] 0.048 | alisertib -0.187 | [3] -0.038 | gefitinib -0.246 | lapatinib 0.022 | crizotinib 0.036 | [4] -0.249 | duvelisib 0.018 | gandotinib 0.219 | doramapimod -0.02 | [5] 0.004

ZNF346 (UniProt Q9UL40)
inactive: alvocidib 0.05 | Tubastatin A 0.036 | [6] -0.009 | [1] -0.029 | encorafenib -0.006 | [2] 0.062 | alisertib -0.03 | [3] 0.019 | gefitinib 0.046 | lapatinib 0.01 | pictilisib -0.008 | crizotinib 0.009 | [4] -0.01 | duvelisib -0.009 | gandotinib -0.026 | tozasertib 0.005 | doramapimod 0.02 | bafetinib -0.043 | [5] -0.072

WIPI1 (UniProt Q5MNZ9)
inactive: alvocidib -0.046 | Tubastatin A 0.013 | [6] 0.036 | [1] 0.099 | encorafenib -0.009 | [2] 0.029 | alisertib -0.189 | [3] 0.008 | gefitinib -0.017 | lapatinib -0.021 | pictilisib -0.003 | crizotinib 0.058 | [4] -0.013 | duvelisib -0.014 | gandotinib 0.017 | tozasertib 0.039 | doramapimod -0.013 | bafetinib -0.038 | [5] -0.038

ZNF652 (UniProt Q9Y2D9)
inactive: crizotinib -0.007 | doramapimod 0

YBEY (UniProt P58557)
Chain of UniProt P58557 (P58557 whole entry, looked up): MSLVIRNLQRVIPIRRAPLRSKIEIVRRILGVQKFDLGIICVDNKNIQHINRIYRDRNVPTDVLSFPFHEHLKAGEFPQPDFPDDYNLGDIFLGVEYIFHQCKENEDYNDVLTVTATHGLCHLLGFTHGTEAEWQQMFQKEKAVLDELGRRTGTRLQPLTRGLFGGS
inactive: [6] -0.056 | defactinib 0.016 | [1] -0.066 | encorafenib -0.037 | [2] 0.071 | duvelisib 0.049 | tozasertib 0.035

VHL (UniProt P40337)
inactive: alvocidib -0.06 | Tubastatin A -0.117 | [6] -0.009 | defactinib -0.034 | [1] -0.047 | encorafenib 0.143 | [2] -0.047 | alisertib 0.05 | gefitinib -0.029 | pictilisib -0.003 | crizotinib 0.017 | duvelisib 0.148 | gandotinib -0.08 | tozasertib 0 | doramapimod -0.011 | bafetinib 0.092 | [5] -0.021
active: [4] -0.538

WIPI2 isoform 6 (UniProt Q9Y4P8)
Chain of UniProt Q9Y4P8 (Q9Y4P8 whole entry, looked up): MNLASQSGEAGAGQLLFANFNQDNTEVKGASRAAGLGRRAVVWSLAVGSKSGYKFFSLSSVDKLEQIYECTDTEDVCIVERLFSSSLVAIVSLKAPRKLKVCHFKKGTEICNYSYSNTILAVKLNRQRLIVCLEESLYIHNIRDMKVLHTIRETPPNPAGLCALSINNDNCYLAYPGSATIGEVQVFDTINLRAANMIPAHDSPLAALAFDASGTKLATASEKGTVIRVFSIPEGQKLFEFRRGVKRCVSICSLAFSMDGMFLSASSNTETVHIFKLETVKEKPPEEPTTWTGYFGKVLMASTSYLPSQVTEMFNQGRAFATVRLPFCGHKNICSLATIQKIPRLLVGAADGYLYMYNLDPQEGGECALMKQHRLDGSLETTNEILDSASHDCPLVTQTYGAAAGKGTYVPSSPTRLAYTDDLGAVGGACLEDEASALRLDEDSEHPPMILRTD
inactive: alvocidib -0.015 | pictilisib -0.102 | [4] 0.025 | gandotinib 0.181 | bafetinib -0.013 | [5] -0.089

ZNF644 (UniProt Q9H582)
inactive: alvocidib 0.003 | Tubastatin A -0.038 | [6] -0.058 | defactinib 0.025 | [1] -0.02 | encorafenib 0.028 | [2] -0.011 | alisertib -0.018 | gefitinib -0.024 | pictilisib -0.133 | crizotinib -0.026 | [4] 0.04 | duvelisib -0.069 | gandotinib -0.015 | tozasertib 0.015 | doramapimod 0.037 | bafetinib -0.165 | [5] 0.086

ZSCAN21 (UniProt Q9Y5A6)
inactive: alvocidib -0.11 | encorafenib 0.031 | [2] 0.103 | [4] -0.131 | gandotinib -0.108 | tozasertib -0.001 | [5] 0.068

ZFYVE19 isoform 3 (UniProt Q96K21)
Chain of UniProt Q96K21 (Q96K21 whole entry, looked up): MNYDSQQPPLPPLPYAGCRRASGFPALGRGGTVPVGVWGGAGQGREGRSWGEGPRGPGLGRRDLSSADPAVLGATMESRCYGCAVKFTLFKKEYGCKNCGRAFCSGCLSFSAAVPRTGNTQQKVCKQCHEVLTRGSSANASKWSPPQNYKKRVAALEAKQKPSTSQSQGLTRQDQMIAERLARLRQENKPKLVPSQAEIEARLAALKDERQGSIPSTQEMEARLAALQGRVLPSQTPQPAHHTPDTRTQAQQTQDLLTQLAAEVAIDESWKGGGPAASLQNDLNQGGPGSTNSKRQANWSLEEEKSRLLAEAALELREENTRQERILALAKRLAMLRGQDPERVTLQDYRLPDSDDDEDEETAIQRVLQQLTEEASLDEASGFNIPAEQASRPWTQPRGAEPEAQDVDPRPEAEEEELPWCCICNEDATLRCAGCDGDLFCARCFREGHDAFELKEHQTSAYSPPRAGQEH
inactive: [3] -0.006 | lapatinib 0.114 | pictilisib -0.02 | bafetinib -0.013

ZYG11A (UniProt Q6WRX3)
Chain of UniProt Q6WRX3 (Q6WRX3 whole entry, looked up): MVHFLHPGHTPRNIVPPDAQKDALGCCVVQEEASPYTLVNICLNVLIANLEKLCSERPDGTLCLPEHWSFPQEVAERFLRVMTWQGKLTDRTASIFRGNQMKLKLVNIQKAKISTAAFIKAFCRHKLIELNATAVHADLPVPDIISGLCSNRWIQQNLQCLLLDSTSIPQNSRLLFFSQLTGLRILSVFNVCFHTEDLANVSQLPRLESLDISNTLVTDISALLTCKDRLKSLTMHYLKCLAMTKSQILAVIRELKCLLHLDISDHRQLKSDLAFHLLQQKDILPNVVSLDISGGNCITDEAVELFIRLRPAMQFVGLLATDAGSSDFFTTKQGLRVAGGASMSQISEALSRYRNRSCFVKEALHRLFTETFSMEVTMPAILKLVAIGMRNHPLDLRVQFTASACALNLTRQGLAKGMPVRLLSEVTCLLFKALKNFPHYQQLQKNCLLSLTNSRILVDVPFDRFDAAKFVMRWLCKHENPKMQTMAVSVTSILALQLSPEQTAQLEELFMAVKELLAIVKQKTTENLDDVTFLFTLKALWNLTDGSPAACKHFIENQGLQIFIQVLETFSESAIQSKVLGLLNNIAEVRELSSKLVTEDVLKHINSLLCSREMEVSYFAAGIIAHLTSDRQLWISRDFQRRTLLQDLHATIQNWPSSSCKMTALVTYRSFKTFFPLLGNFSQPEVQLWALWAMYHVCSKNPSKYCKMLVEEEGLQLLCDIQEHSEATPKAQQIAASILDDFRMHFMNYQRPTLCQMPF
inactive: alvocidib -0.18 | Tubastatin A 0.018 | [6] -0.013 | alisertib -0.08 | [3] 0.212 | gefitinib -0.029 | lapatinib -0.301 | pictilisib 0.031 | [4] -0.306 | gandotinib 0.192 | bafetinib -0.378 | [5] 0.323

ZSCAN26 (UniProt Q16670)
inactive: crizotinib -0.025 | doramapimod 0.102

UNKL (UniProt E9PDK2)
inactive: defactinib -0.008 | [1] -0.042 | encorafenib 0.044 | [2] 0.106 | pictilisib -0.113 | crizotinib -0.078 | duvelisib 0.184 | tozasertib -0.039 | doramapimod 0.07 | bafetinib -0.041

ZNF845 (UniProt Q96IR2)
Chain of UniProt Q96IR2 (Q96IR2 whole entry, looked up): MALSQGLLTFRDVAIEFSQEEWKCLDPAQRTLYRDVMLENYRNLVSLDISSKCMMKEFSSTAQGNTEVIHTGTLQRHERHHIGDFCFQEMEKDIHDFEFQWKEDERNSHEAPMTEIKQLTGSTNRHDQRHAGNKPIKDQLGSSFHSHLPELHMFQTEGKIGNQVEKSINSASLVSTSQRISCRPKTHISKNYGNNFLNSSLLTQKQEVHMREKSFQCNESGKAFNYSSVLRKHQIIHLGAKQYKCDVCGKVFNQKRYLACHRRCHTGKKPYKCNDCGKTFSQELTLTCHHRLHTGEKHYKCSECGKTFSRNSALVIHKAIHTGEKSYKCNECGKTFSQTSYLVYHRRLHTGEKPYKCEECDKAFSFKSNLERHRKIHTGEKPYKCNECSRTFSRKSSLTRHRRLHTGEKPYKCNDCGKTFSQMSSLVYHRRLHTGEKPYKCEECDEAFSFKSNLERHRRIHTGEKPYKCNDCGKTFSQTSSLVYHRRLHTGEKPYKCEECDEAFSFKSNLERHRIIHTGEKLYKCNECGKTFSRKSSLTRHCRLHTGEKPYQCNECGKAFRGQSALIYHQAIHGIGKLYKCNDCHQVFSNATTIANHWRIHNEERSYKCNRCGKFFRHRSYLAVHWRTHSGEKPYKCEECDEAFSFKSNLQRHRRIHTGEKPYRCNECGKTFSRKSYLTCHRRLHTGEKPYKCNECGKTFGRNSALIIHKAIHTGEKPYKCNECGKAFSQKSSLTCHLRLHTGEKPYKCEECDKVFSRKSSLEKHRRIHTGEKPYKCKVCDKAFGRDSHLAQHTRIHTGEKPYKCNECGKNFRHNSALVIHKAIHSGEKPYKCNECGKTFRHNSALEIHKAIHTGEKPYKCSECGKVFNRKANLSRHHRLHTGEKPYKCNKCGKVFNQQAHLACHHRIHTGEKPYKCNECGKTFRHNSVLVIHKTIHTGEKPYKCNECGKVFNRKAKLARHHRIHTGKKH
inactive: alvocidib 0.011 | Tubastatin A -0.149 | [6] 0.314 | defactinib -0.001 | [1] 0.093 | alisertib -0.018 | [3] 0.035 | gefitinib 0.035 | lapatinib 0.012 | pictilisib -0.013 | crizotinib 0.018 | [4] -0.069 | duvelisib -0.023 | gandotinib 0.015 | doramapimod 0.16 | bafetinib -0.031 | [5] 0.017

XPOT (UniProt F5GYW6)
inactive: [3] 0.121 | lapatinib -0.115

ZKSCAN8 (UniProt Q15776)
inactive: Tubastatin A -0.053 | [6] 0.059 | defactinib 0.037 | [1] 0.009 | encorafenib 0.2 | [2] -0.206 | alisertib -0.084 | [3] -0.001 | gefitinib 0 | lapatinib 0.08 | crizotinib -0.151 | duvelisib 0.068 | tozasertib -0.014 | doramapimod 0.082

VPS72 (UniProt Q15906)
Chain of UniProt Q15906 (Q15906 whole entry, looked up): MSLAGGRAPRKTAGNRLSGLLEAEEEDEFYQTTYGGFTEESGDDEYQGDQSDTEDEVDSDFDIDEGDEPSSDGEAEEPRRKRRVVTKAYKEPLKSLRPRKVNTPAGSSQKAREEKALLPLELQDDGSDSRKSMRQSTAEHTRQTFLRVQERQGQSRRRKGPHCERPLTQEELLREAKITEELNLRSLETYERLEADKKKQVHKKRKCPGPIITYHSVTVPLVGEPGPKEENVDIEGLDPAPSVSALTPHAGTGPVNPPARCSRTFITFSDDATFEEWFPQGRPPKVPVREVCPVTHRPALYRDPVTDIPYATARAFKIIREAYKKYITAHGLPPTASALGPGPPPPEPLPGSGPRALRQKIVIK
inactive: alvocidib 0 | Tubastatin A 0.028 | [6] 0.041 | defactinib -0.078 | [1] -0.02 | encorafenib -0.016 | [2] -0.134 | alisertib -0.058 | [3] -0.017 | gefitinib -0.108 | lapatinib 0.025 | crizotinib 0.005 | [4] -0.099 | duvelisib 0.001 | gandotinib 0.031 | tozasertib 0.059 | doramapimod -0.023 | [5] 0.136

ZNF593 (UniProt O00488)
Chain of UniProt O00488 (O00488 whole entry, looked up): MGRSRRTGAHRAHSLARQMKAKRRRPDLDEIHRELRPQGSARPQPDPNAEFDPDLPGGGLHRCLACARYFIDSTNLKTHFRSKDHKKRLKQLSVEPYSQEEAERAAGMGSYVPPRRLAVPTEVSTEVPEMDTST
inactive: alvocidib -0.005 | Tubastatin A -0.07 | [6] -0.135 | defactinib 0.044 | [1] -0.011 | encorafenib -0.006 | [2] -0.088 | [3] 0.231 | lapatinib -0.114 | pictilisib 0.078 | crizotinib 0.113 | [4] -0.087 | duvelisib 0.089 | gandotinib 0.016 | tozasertib 0.047 | doramapimod 0.033 | bafetinib 0.059 | [5] 0.045

UTRN isoform 2 (UniProt P46939)
inactive: alvocidib -0.084 | [6] -0.166 | encorafenib -0.012 | [2] -0.037 | pictilisib 0.01 | [4] -0.009 | gandotinib 0.04 | tozasertib -0.077 | bafetinib -0.175 | [5] -0.018

WAC isoform 5 (UniProt Q9BTA9)
Chain of UniProt Q9BTA9 (Q9BTA9 whole entry, looked up): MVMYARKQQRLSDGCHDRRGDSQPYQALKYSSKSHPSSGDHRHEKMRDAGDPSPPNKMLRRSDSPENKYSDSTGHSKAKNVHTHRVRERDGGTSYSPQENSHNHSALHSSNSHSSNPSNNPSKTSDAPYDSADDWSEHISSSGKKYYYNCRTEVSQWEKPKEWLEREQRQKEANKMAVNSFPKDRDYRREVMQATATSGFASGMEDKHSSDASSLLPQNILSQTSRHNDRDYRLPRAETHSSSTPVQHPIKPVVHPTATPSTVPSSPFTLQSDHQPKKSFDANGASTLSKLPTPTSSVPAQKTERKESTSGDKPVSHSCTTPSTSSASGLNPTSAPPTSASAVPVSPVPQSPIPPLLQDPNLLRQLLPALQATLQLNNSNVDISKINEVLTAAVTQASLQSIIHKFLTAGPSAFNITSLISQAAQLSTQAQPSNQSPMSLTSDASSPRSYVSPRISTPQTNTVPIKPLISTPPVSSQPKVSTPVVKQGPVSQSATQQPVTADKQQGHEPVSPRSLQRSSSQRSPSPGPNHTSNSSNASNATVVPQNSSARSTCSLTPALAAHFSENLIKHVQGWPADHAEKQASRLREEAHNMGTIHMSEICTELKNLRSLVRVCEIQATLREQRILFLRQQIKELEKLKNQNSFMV
inactive: Tubastatin A -0.119 | [6] -0.359 | [1] -0.117 | duvelisib 0.226

ULK3 isoform 4 (UniProt Q6PHR2)
Chain of UniProt Q6PHR2 (Q6PHR2 whole entry, looked up): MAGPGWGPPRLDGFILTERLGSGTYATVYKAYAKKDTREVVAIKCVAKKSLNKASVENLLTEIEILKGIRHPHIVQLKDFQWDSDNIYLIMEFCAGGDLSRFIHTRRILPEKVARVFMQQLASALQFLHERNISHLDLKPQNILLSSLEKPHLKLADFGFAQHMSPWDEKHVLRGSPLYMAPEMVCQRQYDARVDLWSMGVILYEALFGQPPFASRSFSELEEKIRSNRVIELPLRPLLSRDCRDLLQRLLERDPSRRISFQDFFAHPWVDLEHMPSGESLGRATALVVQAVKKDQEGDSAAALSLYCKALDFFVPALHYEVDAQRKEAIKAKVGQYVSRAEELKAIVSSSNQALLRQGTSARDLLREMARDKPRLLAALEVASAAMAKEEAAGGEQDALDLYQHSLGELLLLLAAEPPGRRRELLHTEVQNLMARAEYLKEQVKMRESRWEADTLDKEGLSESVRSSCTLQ
inactive: alvocidib -0.014 | [6] 0.004 | defactinib 0.039 | [1] 0.016 | encorafenib -0.089 | [2] -0.061 | [3] 0.089 | lapatinib 0.059 | pictilisib -0.008 | crizotinib -0.088 | [4] 0.113 | duvelisib 0.065 | gandotinib -0.08 | tozasertib 0.059 | doramapimod -0.15 | bafetinib 0.041 | [5] 0.354
